About 79,000 compounds went through this panel and 15% of them were active in at least one assay; those are over-represented in the sample as a whole. The source made the active and inactive calls. Rule as the data show it: active = growth inhibition above about 70%; inactive = the rest.

One assay in a line: NCI Yeast Anticancer Drug Screen. Data for the mlh1 rad18 strain (AID 175). The conditions noted are these: S. cerevisiae mlh1 rad18 strain growth inhibition; at 50.0 µM (retest, dose inferred, filed as 5.0); hits give high values. A digest of the protocol: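 Yeast w/ defined DNA-repair lesions; compound exposure; growth vs vehicle controls → % inhibition.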
Take `COc1ccc(C(=O)[O][Sn]([c]2ccccc2)([c]2ccccc2)[c]2ccccc2)c(OC)c1OC`: the growth inhibition was 99% (active).

On to `CCC(CC)C1(C(=O)OCCN(CC)CC)CCCCC1`, for which the growth inhibition is 32% (inactive).

Turning to `O=C1OC(=O)C2C1C1C(c3ccccc3)=C(c3ccccc3)C2(O)C2C(=O)OC(=O)C12` (stereo not given), the growth inhibition is 18% (inactive).

As for `C/C(=C/CC1CCC2C3=CCC4CC(O)CCC4(C)C3CCC12C)C(C)C(C)C` (stereo not given), the growth inhibition is 89% (active).

As to `CCC1(CC(=O)O)OCCc2c1[nH]c1c(C)c(Cl)ccc21` (stereo not given), the growth inhibition is 97% (active).

As to `CN(C)CCCSc1c2ccccc2nc2cccc([N+](=O)[O-])c12`, the growth inhibition is -5% (inactive).

For the molecule `CC1OC(OP(=O)(OCc2ccccc2)OCc2ccccc2)C(OC(=O)c2ccccc2)C(OC(=O)c2ccccc2)C1I` (stereo not given), the growth inhibition was 93% (active).

Turning to `C#CC(CC(C)CC(C)(C)C)NC` (stereo not given), the growth inhibition is 73% (active).

Take `N#CCCN(CCC#N)Cc1cc(-c2ccccc2)ccc1O`: the growth inhibition was 28% (inactive).

With `Cc1ccc(NC(=O)CCCC(=O)C(C#N)c2ccccc2C)cc1C` (stereo not given), the growth inhibition is -4% (inactive).

With `C[C@H]1CC[C@@H]2[C@@H](C)[C@H]3[C@H](C[C@H]4[C@@H]5CC=C6C[C@@H](O)CC[C@]6(C)[C@H]5CC[C@]34C)N2C1`, the growth inhibition was 98% (active).

Consider `Cc1nc(-c2ccc(N=Cc3ccc(N(CCOS(C)(=O)=O)CCOS(C)(=O)=O)cc3)cc2)cs1`, for which the growth inhibition was 54% (inactive).

As for `COc1ccc2nc3cccc([N+](=O)[O-])c3c(NCCO)c2c1`, the growth inhibition was 96% (active).

Take `Oc1ccc(C2CCCCC2)cc1`: the growth inhibition was 40% (inactive).

With `CCCCCc1cc(Cl)cc(Cl)c1O`, the growth inhibition was 18% (inactive).

Regarding `C=C1C(=O)OC2/C=C(\C(=O)O)CC/C=C(\C)CC(OC(=O)/C=C(\C)CC)C12` (stereo not given), the growth inhibition is 93% (active).

For `O/N=C(/Cc1nc2cc(Cl)c(Cl)cc2nc1C/C(=N/O)c1ccncc1)c1ccncc1`, the growth inhibition is 47% (inactive).

`Cc1cc(NC(=S)SCc2ccc3c(c2)OCO3)ccc1Br`: the growth inhibition was 98% (active).

As for `CN1C(=O)OC(C)(c2ccccc2)C1=O` (stereo not given), the growth inhibition is 8% (inactive).

In the case of `O=C1c2ccccc2C(=O)c2c1cccc2[N+](=O)[O-]`, the growth inhibition was 90% (active).

Regarding `O=[N+]([O-])c1ccccc1Oc1ccc([N+](=O)[O-])c(C(F)(F)F)c1`, the growth inhibition is 90% (active).

For `Cc1ccc(O)c(N=Nc2ccc(Cl)cc2)c1`, the growth inhibition was -1% (inactive).

Consider `CC(C)Cc1cc2c(cc1O)CCC1C2CC[C@@]2(C)C1CC[C@@H]2O` (stereo not given in full), for which the growth inhibition was 97% (active).

For the molecule `CCOC(=O)CC1(C)C(=O)CCCC1=O`, the growth inhibition was -156% (inactive).

On to `OC(c1cc(-c2ccc(Cl)cc2Cl)nc2ccccc12)C1CCCCN1` (stereo not given), for which the growth inhibition was 99% (active).

Take `COc1ccc(N=Cc2cc(Br)cc(Br)c2O)cc1.COc1ccc(N=Cc2cc(Br)cc(Br)c2O)cc1.[Co]`: the growth inhibition was 78% (active).

As to `Cc1ccc[n+](CC(=O)C2CCC3C4CC=C5CC(O)CCC5(C)C4CCC23C)c1` (stereo not given), the growth inhibition is 24% (inactive).

Consider `CN(C)CC(C)(C)C(/C=C/c1ccccc1)=N\Nc1ccccc1`, for which the growth inhibition was 76% (active).

`COC1(OC)C2(Cl)C(Cl)=C(Cl)C1(Cl)C1C2C2CC1(C(=O)O)c1ccccc12` (stereo not given): the growth inhibition was 41% (inactive).

For the molecule `NC(N)=N/N=C(\c1ccc(F)cc1)c1ccc(C(F)(F)F)cc1`, the growth inhibition is 99% (active).

In the case of `O=C1CC(c2ccccc2Cl)C(c2ccccc2Cl)C1` (stereo not given), the growth inhibition was 96% (active).

As to `O=C(Cl)c1ccc(N=Nc2ccccc2)cc1`, the growth inhibition is 27% (inactive).

For `O=[N+]([O-])c1ccccc1N=Nc1c(O)[nH]c2ccc(S(=O)(=O)O)cc12`, the growth inhibition is 98% (active).

For `Cc1ccccc1N=NC(C(=O)c1ccccc1)C(=O)c1ccccc1`, the growth inhibition is 97% (active).

As for `CCCCC(CC)(COC(C)=O)COC(C)=O`, the growth inhibition is -1% (inactive).

Regarding `NCCOB(c1ccccc1)c1ccccc1`, the growth inhibition is 99% (active).

For the molecule `O=C(Nc1ccccc1C(=O)O)c1ccccc1`, the growth inhibition is 23% (inactive).

As for `O=[N+]([O-])c1ccc(Sc2c3ccccc3nc3ccccc23)nc1`, the growth inhibition was 99% (active).

In the case of `Cc1oc2c(c1C(=O)c1ccccc1)C(=O)c1ccccc1C2=O`, the growth inhibition was 99% (active).

For the molecule `OC1(c2ccccc2)CCN(c2c3ccccc3nc3ccccc23)CC1`, the growth inhibition was 68% (inactive).

Still in this assay, the particulars now being: S. cerevisiae mlh1 rad18 strain growth inhibition; at 50.0 µM; hits give high values.
With `COc1ccc(C(=O)[O][Sn]([c]2ccccc2)([c]2ccccc2)[c]2ccccc2)c(OC)c1OC`, the growth inhibition was 98.4% (active).

For `CCC(CC)C1(C(=O)OCCN(CC)CC)CCCCC1`, the growth inhibition is 43.2% (inactive).

`O=C1OC(=O)C2C1C1C(c3ccccc3)=C(c3ccccc3)C2(O)C2C(=O)OC(=O)C12` (stereo not given): the growth inhibition was 29.7% (inactive).

As to `C/C(=C/CC1CCC2C3=CCC4CC(O)CCC4(C)C3CCC12C)C(C)C(C)C` (stereo not given), the growth inhibition was 97.3% (active).

As for `CCC1(CC(=O)O)OCCc2c1[nH]c1c(C)c(Cl)ccc21` (stereo not given), the growth inhibition was 97.5% (active).

`CN(C)CCCSc1c2ccccc2nc2cccc([N+](=O)[O-])c12`: the growth inhibition was 20.6% (inactive).

`CC1OC(OP(=O)(OCc2ccccc2)OCc2ccccc2)C(OC(=O)c2ccccc2)C(OC(=O)c2ccccc2)C1I` (stereo not given): the growth inhibition is 85% (active).

`C#CC(CC(C)CC(C)(C)C)NC` (stereo not given): the growth inhibition was 96% (active).

With `N#CCCN(CCC#N)Cc1cc(-c2ccccc2)ccc1O`, the growth inhibition is 82.2% (active).

Consider `Cc1ccc(NC(=O)CCCC(=O)C(C#N)c2ccccc2C)cc1C` (stereo not given), for which the growth inhibition is 12.1% (inactive).

As to `C[C@H]1CC[C@@H]2[C@@H](C)[C@H]3[C@H](C[C@H]4[C@@H]5CC=C6C[C@@H](O)CC[C@]6(C)[C@H]5CC[C@]34C)N2C1`, the growth inhibition is 86.6% (active).

`Cc1nc(-c2ccc(N=Cc3ccc(N(CCOS(C)(=O)=O)CCOS(C)(=O)=O)cc3)cc2)cs1`: the growth inhibition was 71.8% (active).

As to `COc1ccc2nc3cccc([N+](=O)[O-])c3c(NCCO)c2c1`, the growth inhibition is 87.8% (active).

For the molecule `Oc1ccc(C2CCCCC2)cc1`, the growth inhibition is 93.8% (active).

Turning to `CCCCCc1cc(Cl)cc(Cl)c1O`, the growth inhibition was 62.1% (inactive).

As for `C=C1C(=O)OC2/C=C(\C(=O)O)CC/C=C(\C)CC(OC(=O)/C=C(\C)CC)C12` (stereo not given), the growth inhibition was 77.1% (active).

Take `O/N=C(/Cc1nc2cc(Cl)c(Cl)cc2nc1C/C(=N/O)c1ccncc1)c1ccncc1`: the growth inhibition was 89.5% (active).

Take `Cc1cc(NC(=S)SCc2ccc3c(c2)OCO3)ccc1Br`: the growth inhibition was 89.7% (active).

As to `CN1C(=O)OC(C)(c2ccccc2)C1=O` (stereo not given), the growth inhibition is -2.55% (inactive).

As to `O=C1c2ccccc2C(=O)c2c1cccc2[N+](=O)[O-]`, the growth inhibition is 83.8% (active).

For `O=[N+]([O-])c1ccccc1Oc1ccc([N+](=O)[O-])c(C(F)(F)F)c1`, the growth inhibition was 92.7% (active).

On to `Cc1ccc(O)c(N=Nc2ccc(Cl)cc2)c1`, for which the growth inhibition is -23.2% (inactive).

For the molecule `CC(C)Cc1cc2c(cc1O)CCC1C2CC[C@@]2(C)C1CC[C@@H]2O` (stereo not given in full), the growth inhibition is 88.4% (active).

For `CCOC(=O)CC1(C)C(=O)CCCC1=O`, the growth inhibition is -1% (inactive).

For `OC(c1cc(-c2ccc(Cl)cc2Cl)nc2ccccc12)C1CCCCN1` (stereo not given), the growth inhibition was 97.3% (active).

For the molecule `COc1ccc(N=Cc2cc(Br)cc(Br)c2O)cc1.COc1ccc(N=Cc2cc(Br)cc(Br)c2O)cc1.[Co]`, the growth inhibition is 80.8% (active).

On to `Cc1ccc[n+](CC(=O)C2CCC3C4CC=C5CC(O)CCC5(C)C4CCC23C)c1` (stereo not given), for which the growth inhibition was 98% (active).

With `CN(C)CC(C)(C)C(/C=C/c1ccccc1)=N\Nc1ccccc1`, the growth inhibition was 98.3% (active).

For the molecule `COC1(OC)C2(Cl)C(Cl)=C(Cl)C1(Cl)C1C2C2CC1(C(=O)O)c1ccccc12` (stereo not given), the growth inhibition is 90.5% (active).

As for `NC(N)=N/N=C(\c1ccc(F)cc1)c1ccc(C(F)(F)F)cc1`, the growth inhibition is 85.8% (active).

With `O=C1CC(c2ccccc2Cl)C(c2ccccc2Cl)C1` (stereo not given), the growth inhibition was 97.2% (active).

On to `O=C(Cl)c1ccc(N=Nc2ccccc2)cc1`, for which the growth inhibition was 80% (active).

With `O=[N+]([O-])c1ccccc1N=Nc1c(O)[nH]c2ccc(S(=O)(=O)O)cc12`, the growth inhibition is 98.4% (active).

For `Cc1ccccc1N=NC(C(=O)c1ccccc1)C(=O)c1ccccc1`, the growth inhibition was 91.8% (active).

In the case of `CCCCC(CC)(COC(C)=O)COC(C)=O`, the growth inhibition was -16.7% (inactive).

As to `NCCOB(c1ccccc1)c1ccccc1`, the growth inhibition was 51.3% (inactive).

As to `O=C(Nc1ccccc1C(=O)O)c1ccccc1`, the growth inhibition is 78.2% (active).

Take `O=[N+]([O-])c1ccc(Sc2c3ccccc3nc3ccccc23)nc1`: the growth inhibition is 97.2% (active).

On to `Cc1oc2c(c1C(=O)c1ccccc1)C(=O)c1ccccc1C2=O`, for which the growth inhibition was 82% (active).

With `OC1(c2ccccc2)CCN(c2c3ccccc3nc3ccccc23)CC1`, the growth inhibition is 99.4% (active).
